Data published in the supplement of paper PMC10849652.
Targets with a hit are over-represented here; the source holds about 7,900 in all. About 0.6% of all pairs of compound and target were hits. Unmarked numbers belong to inactive results.

What was measured:
Assay in all cases: log2 fold change, soluble protein after heating vs DMSO (PISA); higher = thermal stabilisation; K562 cells, 10 uM, 30 min; active = over 0.2 and 3.5 SD of the protein, either way, in both replicates (recomputed)
erlotinib = compound: C#Cc1cccc(Nc2ncnc3cc(OCCOC)c(OCCOC)cc23)c1 [erlotinib]
Outline: (§1)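 Thermal stability values are relative to control samples and come from duplicates. They are expressed as log2 fold changes. For measurement, K562 cells (2×10^6 cells/mL) received 10 μM compound for 30 min, and aliquots were heated for 3 min over 48°C-58°C, pooled, and extracted at 4°C in PBS with 0.5% NP-40. Soluble protein, the supernatant after 21,000xg for 90 min, was quantified by TMTpro 16plex LC-MS/MS with equalised channel sums.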

[1] = compound: C/C(=N\NC(=O)C1=CC(=CC=C1)S(=O)(=O)N2CCOCC2)/C3=C(C=CC(=C3)Cl)O
Outline: as §1

[2] = compound: C1=CC(=C(C=C1Cl)C2=NC3=NC=CN=C3C(=N2)NC4=CC=NC=C4)F
Outline: as §1

[3] = compound: C1=CC(=CC=C1C2=NC3=C(N2)C=C(C=C3)C(=O)N)OC4=CC=C(C=C4)Cl
Outline: as §1

[4] = compound: C1=CC2=C(C=CC(=C2)/C=C\3/C(=O)NC(=NCC4=CC=CS4)S3)N=C1
Outline: as §1

[5] = compound: C1=CC2=NC=CN=C2C=C1/C=C/3\C(=O)NC(=O)S3
Outline: as §1

[6] = compound: C1=CC=C(C=C1)C2=NC(=C(N2)C3=CC=NC=C3)C4=CC(=C(C=C4)Cl)O
Outline: as §1

[7] = compound: C1=CC=C2C(=C1)C3=NNC4=CC=CC(=C43)C2=O
Outline: as §1

[8] = compound: C1CCN(C1)C(=O)NC2=CC=CC(=C2)NC3=NC=C(C(=N3)NCCC4=CN=CN4)Br
Outline: as §1

[9] = compound: C1CN(CCC1(CC2=CC=C(C=C2)Cl)N)C3=NC=NC4=C3C=CN4
Outline: as §1

IRAK-1-4 Inhibitor I = compound: C1COCCN1CCN2C3=CC=CC=C3N=C2NC(=O)C4=CC(=CC=C4)[N+](=O)[O-] [IRAK-1-4 Inhibitor I]
Outline: as §1

ibrutinib = compound: C=CC(=O)N1CCC[C@@H](n2nc(-c3ccc(Oc4ccccc4)cc3)c3c(N)ncnc32)C1 [ibrutinib]
Outline: as §1

[10] = compound: CC(=O)c1cnc2ccc(-c3cc(Cl)c(O)c(Cl)c3)nc2c1N[C@H]1CC[C@H](CN(C)C)CC1
Outline: as §1

ralimetinib = compound: CC(C)(C)Cn1c(N)nc2ccc(-c3[nH]c(C(C)(C)C)nc3-c3ccc(F)cc3)nc21 [ralimetinib]
Outline: as §1

[11] = compound: CC(C)(O)CC(=O)NCCn1ccc2ncnc(Nc3ccc(Oc4cccc(C(F)(F)F)c4)c(Cl)c3)c21
Outline: as §1

[12] = compound: CC(C)C1=C2N=C(C=C(N2N=C1)NCC3=CC=CC=C3)NCCCCCCN
Outline: as §1

[13] = compound: CC(C)C[C@@H](C=O)NC(=O)[C@H](CC(C)C)NC(=O)[C@H](CC(C)C)NC(=O)OCc1ccccc1
Outline: as §1

pinometostat = compound: CC(C)N(C[C@H]1O[C@@H](n2cnc3c(N)ncnc32)[C@H](O)[C@@H]1O)[C@H]1C[C@@H](CCc2nc3cc(C(C)(C)C)ccc3[nH]2)C1 [pinometostat]
Outline: as §1

[14] = compound: CC1=C(C(CC(=O)N1)C2=CC=C(C=C2)C(F)(F)F)C(=O)NC3=C(C=C4C(=C3)C=NN4)F
Outline: as §1

[15] = compound: CC1=C(C2=C(C=C1)C(=O)C3=CC=CC=C3N2CCCN)C
Outline: as §1

Sequence of UniProt Q8WVY7 (Q8WVY7 whole entry, looked up): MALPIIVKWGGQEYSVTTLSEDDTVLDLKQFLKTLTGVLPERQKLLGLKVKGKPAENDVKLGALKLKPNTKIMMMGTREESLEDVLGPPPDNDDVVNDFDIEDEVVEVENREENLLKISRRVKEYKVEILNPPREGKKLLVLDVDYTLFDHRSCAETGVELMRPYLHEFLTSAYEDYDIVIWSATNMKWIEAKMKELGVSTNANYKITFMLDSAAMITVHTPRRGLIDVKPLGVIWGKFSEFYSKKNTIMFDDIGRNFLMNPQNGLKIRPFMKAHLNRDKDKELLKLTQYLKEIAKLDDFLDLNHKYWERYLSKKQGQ
Sequence of UniProt P68366 (P68366 whole entry, looked up): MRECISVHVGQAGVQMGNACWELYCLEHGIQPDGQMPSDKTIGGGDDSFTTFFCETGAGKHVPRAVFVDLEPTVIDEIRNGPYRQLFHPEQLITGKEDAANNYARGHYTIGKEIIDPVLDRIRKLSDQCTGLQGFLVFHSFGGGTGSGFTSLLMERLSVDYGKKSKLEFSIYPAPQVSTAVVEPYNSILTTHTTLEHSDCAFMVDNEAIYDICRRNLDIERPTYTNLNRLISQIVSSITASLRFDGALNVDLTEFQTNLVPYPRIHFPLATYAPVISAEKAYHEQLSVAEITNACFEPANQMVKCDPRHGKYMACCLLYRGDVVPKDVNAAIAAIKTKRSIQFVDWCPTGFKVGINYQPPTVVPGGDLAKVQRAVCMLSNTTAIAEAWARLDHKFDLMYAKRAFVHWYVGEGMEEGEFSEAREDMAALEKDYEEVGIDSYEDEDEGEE
Sequence of UniProt Q15642 (Q15642 whole entry, looked up): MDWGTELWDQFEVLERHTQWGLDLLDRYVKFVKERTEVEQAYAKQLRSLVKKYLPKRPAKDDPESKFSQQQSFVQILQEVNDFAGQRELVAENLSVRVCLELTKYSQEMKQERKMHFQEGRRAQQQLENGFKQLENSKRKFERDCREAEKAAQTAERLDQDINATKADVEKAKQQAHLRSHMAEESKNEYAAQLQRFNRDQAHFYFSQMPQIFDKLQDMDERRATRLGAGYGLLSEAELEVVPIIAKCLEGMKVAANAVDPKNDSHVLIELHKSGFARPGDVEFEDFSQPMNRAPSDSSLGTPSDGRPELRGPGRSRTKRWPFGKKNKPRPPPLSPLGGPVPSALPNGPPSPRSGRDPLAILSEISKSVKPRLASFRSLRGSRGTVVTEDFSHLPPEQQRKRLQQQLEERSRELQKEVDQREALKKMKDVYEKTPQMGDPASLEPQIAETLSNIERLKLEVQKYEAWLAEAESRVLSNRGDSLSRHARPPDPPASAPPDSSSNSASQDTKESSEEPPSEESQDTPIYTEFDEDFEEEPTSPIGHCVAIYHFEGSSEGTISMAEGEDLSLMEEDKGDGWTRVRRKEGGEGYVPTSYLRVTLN
Sequence of UniProt P18887 (P18887 whole entry, looked up): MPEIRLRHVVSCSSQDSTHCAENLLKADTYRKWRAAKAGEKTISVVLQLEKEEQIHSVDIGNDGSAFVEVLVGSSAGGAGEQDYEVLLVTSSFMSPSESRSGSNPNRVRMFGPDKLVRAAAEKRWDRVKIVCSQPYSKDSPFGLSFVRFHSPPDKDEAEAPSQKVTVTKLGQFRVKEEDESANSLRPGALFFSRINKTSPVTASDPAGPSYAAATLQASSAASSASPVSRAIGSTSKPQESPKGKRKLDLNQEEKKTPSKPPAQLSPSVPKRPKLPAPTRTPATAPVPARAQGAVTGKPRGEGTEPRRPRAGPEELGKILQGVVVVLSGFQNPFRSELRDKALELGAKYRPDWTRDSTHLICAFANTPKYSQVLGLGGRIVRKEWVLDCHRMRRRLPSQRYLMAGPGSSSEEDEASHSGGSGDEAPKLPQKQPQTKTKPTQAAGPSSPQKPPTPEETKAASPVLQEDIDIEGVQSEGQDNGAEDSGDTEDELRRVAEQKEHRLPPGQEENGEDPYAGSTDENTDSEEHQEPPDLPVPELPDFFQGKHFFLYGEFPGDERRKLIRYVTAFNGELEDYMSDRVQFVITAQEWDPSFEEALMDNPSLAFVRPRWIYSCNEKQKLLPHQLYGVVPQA
Sequence of UniProt P02585 (P02585 whole entry, looked up): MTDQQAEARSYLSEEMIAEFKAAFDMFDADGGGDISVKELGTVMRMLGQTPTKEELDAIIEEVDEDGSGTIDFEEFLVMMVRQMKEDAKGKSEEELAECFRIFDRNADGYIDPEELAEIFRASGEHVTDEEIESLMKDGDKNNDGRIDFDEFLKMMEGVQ
Sequence of UniProt Q8N2K1 (Q8N2K1 whole entry, looked up): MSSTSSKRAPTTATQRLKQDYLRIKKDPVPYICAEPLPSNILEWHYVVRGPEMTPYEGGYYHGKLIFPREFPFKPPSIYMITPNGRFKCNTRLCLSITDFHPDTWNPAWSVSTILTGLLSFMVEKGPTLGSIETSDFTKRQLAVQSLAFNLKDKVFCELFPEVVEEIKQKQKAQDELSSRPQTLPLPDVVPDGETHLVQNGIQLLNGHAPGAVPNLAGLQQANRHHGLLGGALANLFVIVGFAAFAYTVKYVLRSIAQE
Sequence of UniProt P21796 (P21796 whole entry, looked up): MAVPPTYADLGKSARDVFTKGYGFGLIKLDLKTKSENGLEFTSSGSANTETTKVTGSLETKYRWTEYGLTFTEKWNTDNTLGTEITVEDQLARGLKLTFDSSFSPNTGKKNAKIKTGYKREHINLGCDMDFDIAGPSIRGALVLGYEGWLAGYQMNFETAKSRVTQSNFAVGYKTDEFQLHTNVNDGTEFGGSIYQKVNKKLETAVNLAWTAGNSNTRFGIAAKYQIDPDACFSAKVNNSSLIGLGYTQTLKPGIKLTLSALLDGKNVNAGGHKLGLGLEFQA
Sequence of UniProt Q9Y4E6 (Q9Y4E6 whole entry, looked up): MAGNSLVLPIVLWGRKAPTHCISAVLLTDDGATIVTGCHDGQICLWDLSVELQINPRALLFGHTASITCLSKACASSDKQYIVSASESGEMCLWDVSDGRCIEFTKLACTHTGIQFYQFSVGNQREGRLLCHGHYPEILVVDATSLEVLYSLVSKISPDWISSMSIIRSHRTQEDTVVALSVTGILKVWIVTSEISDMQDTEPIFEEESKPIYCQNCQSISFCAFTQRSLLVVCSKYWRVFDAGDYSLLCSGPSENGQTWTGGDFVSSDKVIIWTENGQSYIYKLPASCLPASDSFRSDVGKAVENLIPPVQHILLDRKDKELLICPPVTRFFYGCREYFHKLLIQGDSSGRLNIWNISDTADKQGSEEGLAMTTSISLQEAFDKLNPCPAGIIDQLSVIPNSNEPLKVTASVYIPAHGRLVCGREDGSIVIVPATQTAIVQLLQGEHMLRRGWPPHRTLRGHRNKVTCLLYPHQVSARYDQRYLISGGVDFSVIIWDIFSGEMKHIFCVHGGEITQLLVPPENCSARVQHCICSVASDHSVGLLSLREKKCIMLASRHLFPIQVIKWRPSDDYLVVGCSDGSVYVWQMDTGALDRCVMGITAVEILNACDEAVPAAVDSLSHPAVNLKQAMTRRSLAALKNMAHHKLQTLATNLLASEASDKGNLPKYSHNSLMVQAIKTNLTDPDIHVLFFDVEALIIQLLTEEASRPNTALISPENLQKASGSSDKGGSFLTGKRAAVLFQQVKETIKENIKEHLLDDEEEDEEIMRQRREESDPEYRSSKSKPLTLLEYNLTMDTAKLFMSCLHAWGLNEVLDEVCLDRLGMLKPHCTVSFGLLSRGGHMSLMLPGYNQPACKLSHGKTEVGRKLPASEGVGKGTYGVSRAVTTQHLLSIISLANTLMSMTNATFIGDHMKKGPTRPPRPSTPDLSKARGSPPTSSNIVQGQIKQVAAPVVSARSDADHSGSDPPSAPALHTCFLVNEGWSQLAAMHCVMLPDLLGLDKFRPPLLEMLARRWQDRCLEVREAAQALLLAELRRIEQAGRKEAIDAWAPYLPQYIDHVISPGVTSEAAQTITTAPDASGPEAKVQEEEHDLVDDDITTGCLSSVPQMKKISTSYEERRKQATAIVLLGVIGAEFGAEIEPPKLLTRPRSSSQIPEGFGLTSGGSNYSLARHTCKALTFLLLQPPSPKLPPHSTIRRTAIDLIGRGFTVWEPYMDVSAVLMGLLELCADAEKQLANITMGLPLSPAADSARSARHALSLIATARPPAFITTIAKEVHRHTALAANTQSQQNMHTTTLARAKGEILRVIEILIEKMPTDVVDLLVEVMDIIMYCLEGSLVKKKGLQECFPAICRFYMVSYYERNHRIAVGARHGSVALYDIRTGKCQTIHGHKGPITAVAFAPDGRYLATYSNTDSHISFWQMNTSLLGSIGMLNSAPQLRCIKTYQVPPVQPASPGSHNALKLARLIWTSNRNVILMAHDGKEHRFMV
Sequence of UniProt Q9BZM6 (Q9BZM6 whole entry, looked up): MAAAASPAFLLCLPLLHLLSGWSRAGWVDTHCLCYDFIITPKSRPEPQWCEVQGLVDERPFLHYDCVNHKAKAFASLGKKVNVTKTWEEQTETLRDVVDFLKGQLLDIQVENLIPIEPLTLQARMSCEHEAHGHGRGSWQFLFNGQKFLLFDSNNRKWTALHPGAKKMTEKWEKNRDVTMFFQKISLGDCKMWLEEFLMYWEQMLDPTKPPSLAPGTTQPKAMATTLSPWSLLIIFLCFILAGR
Sequence of UniProt Q6PID6 (Q6PID6 whole entry, looked up): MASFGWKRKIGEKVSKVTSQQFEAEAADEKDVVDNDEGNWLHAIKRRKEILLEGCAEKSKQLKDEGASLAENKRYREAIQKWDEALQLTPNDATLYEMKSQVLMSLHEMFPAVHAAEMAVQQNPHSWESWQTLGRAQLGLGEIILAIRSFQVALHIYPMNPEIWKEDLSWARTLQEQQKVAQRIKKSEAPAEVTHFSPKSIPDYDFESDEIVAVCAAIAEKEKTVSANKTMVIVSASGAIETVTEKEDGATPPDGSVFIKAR
Sequence of UniProt Q9NUM4 (Q9NUM4 whole entry, looked up): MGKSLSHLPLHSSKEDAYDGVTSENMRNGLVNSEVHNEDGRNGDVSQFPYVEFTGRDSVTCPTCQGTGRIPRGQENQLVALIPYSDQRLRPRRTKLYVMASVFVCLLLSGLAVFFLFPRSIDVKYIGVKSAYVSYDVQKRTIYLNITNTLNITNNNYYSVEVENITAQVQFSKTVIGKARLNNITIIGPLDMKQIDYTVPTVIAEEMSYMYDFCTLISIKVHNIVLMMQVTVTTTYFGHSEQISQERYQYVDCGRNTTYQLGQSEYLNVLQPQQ

Target	log2 fold change (erlotinib)	log2 fold change [1]	log2 fold change [2]	log2 fold change [3]	log2 fold change [4]	log2 fold change [5]	log2 fold change [6]	log2 fold change [7]	log2 fold change [8]	log2 fold change [9]	log2 fold change (IRAK-1-4 Inhibitor I)	log2 fold change (ibrutinib)	log2 fold change [10]	log2 fold change (ralimetinib)	log2 fold change [11]	log2 fold change [12]	log2 fold change [13]	log2 fold change (pinometostat)	log2 fold change [14]	log2 fold change [15]
TRIP10 isoform 2 (UniProt Q15642)	-0.116	-0.002	0.112	0.094	-0.069	0.055	0.326	0.055	-0.089	0.014	0.09	-0.032	-0.078	0.143	0.004	0.204	-0.118	-0.027	0.118	-0.01
UBE2J2 isoform 3 (UniProt Q8N2K1)	-0.096	0.154	0.026	0.07	-0.057	0.126	–	-0.039	-0.145	-0.015	–	0.086	-0.017	–	-0.019	-0.185	–	–	–	0.02
VDAC1 (UniProt P21796)	-0.006	0	0.039	-0.003	-0.023	0.006	-0.004	0.005	0.006	0.067	0.07	–	0.02	-0.035	0.021	0.058	-0.039	-0.032	-0.009	-0.016
TMEM106B (UniProt Q9NUM4)	0.007	0.028	-0.047	0.031	0.051	-0.002	–	0.003	-0.064	0.15	0.056	0.029	0.043	–	0.043	-0.092	–	0.085	0.026	-0.027
ULBP1 (UniProt Q9BZM6)	-0.017	0.011	0.231	0.044	0.021	–	-0.083	0.037	-0.073	0.078	–	–	-0.038	-0.058	-0.132	0.112	0.006	–	–	0.009
WDR7 (UniProt Q9Y4E6)	0.06	0.074	0.065	-0.049	0.092	-0.001	0.099	0.028	-0.009	-0.02	-0.112	-0.027	-0.078	0.067	-0.141	-0.429 (active)	0.1	0.062	0.029	0.122
TTC33 (UniProt Q6PID6)	0.065	-0.035	0.019	0.001	0.176	-0.107	-0.045	-0.038	–	–	0.059	0.058	-0.121	0.009	-0.023	-0.075	0.139	0.111	–	–
UBLCP1 (UniProt Q8WVY7)	0.03	0.089	0.024	-0.022	-0.029	0.005	-0.019	0.038	0.035	-0.262 (active)	-0.029	-0.072	-0.057	-0.104	-0.061	-0.027	0.191	0.017	-0.023	-0.155
XRCC1 (UniProt P18887)	0.036	-0.392	0.04	0.046	0.304	–	-0.035	0.042	0.043	0.117	0.13	–	0.027	-0.115	-0.368	-0.066	0.432	0.41	–	-0.047
TNNC2 (UniProt P02585)	0.035	-0.007	-0.004	0.018	0.047	0.026	-0.058	-0.026	0.101	-0.449	0.042	0.012	0.004	-0.068	0	0.116	0.025	-0.067	-0.005	0.114
VPS33B (UniProt Q9H267)	0.108	0.093	-0.039	-0.07	0.073	0.053	0.019	0.044	-0.076	-0.102	-0.049	-0.041	-0.068	0.057	-0.107	-0.178	0.098	0.156	0	0.049
UBAP2L isoform 1 (UniProt Q14157)	-0.126	0.013	-0.003	0.083	-0.06	-0.023	0.04	-0.024	-0.082	0.017	0.076	-0.006	0.007	-0.025	0.016	0.103	0.029	-0.031	0.073	0.055
TUBA4A (UniProt P68366)	0.016	0.048	0.048	-0.038	0.069	-0.04	-0.037	0.027	-0.015	0.075	0.039	0.01	0.001	-0.044	-0.032	0	0.016	-0.039	-0.014	0.011
VDAC1 (UniProt C9JI87)	0.277	-0.05	0.095	-0.01	0.13	0.124	0.091	-0.04	–	–	–	–	-0.091	-0.506	-0.052	0.009	-0.013	–	0.21	–
UBA52 (UniProt P62987)	-0.113	-0.266	-0.659	0.093	-0.311	-0.024	-0.029	-0.082	0.165	-0.04	-0.098	0.091	0.21	0.139	0.107	0.044	0.147	0.358	–	-0.532
UBAP1 isoform 4 (UniProt Q9NZ09)	0.001	0.127	0.013	0.049	0.025	0.027	-0.02	0.024	0.058	-0.093	-0.058	0.07	-0.001	-0.024	-0.044	-0.087	0.107	0.018	0.184	-0.112
